HT1080-NT tox = kills 2HG-producing HT-1080-NT fibrosarcoma cells | HT-1080-NT fibrosarcoma viability, CellTiter-Glo ATP luminescence, 48 h | Potency, µM (doses to about 46.1 µM), most hits filed as cytotoxic | 360,000 compounds, 1.6% hits | AID 686970;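 also: NT is the 2HG producing partner of a matched IDH1 knockdown line; nearly all actives have a fitted effect of over 55% in size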
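HT-1080-NT; 750 cells/well; 5% FBS RPMI; 48 h compound, 37 degrees C; CellTiter-Glo luminescence; curve fitting and curve-class assignment.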
KB-V1 MDR tox = kills drug-selected multidrug resistant KB-V1 cells. KB-V1 MDR cells viability, CellTiter-Glo, 72 h. Potency, µM (highest dose often 46.1 µM), most hits filed as cytotoxic. 400,000 compounds, 3.4% hits; also: nearly all actives have a fitted effect of over 60% in size
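Cytotoxicity toward P-gp-expressing KB-V1 cells was determined as loss of CellTiter-Glo luminescence after 72 h at 37 degrees C. Compounds were tested in quantitative HTS format across a concentration range, with curves fitted to normalized data.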
KB-3-1 cytotox = kills parental KB-3-1 adenocarcinoma cells | KB-3-1 viability, CellTiter-Glo ATP luminescence, 72 h | Potency, µM (highest dose often 46.1 µM), most hits filed as cytotoxic | 400,000 compounds, 1.4% hits | AID 1347075; also: nearly all actives have a fitted effect of over 60% in size
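Parental KB-3-1 adenocarcinoma cells in phenol-red-free DMEM with 10% FBS were pin-treated with compounds at several concentrations, incubated 72 h at 37 °C, and viability read by CellTiter-Glo luminescence; concentration-effect curves were fitted after normalization.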
HT1080 IDH1KD tx = toxicity to HT-1080 IDH1 knockdown cells (counter line); AID 686971; HT-1080 IDH1 knockdown viability, ATP luminescence, 48 h; Potency, µM (titrated, usually from 46.1 µM), actives largely listed as cytotoxic; 360,000 compounds, 2% hits
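After a 2 h attachment period, IDH1KD HT-1080 cells took pin-transferred compound for 48 h at 37 °C; ATP-based luminescence after 10 min room-temperature reagent incubation reported viability.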
DT40 TDP1 no CPT = qHTS for Inhibitors of human tyrosyl-DNA phosphodiesterase 1 (TDP1): qHTS in cells in absence of CPT | DT40 Tdp1-/- hTDP1 cells, no CPT, ATP luminescence, 48 h | Potency, µM (series often up to 46.2 µM), actives largely listed as inhibitors | 420,000 compounds, 15% hits; also: nearly all actives have a fitted effect of over 55% in size
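Compound effects on proliferation are scored in DT40 Tdp1-/-;hTDP1 cells in the absence of CPT. ATP levels (CellTiter-Glo luminescence) are recorded after a ≥48 hr, 37 °C incubation.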
TDP1 cell CPT = DT40-hTDP1 cell growth loss with CPT; Potency, µM (top dose mostly 46.2 µM), most hits filed as inhibitors; chicken DT40 Tdp1-/-;hTDP1 cells + 20 nM CPT, ATP luminescence, 48 h; 420,000 compounds, 12% hits; also: nearly all actives have a fitted effect of over 55% in size
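Chicken DT40 Tdp1-/- cells stably complemented with human TDP1 were seeded at 400 cells/well in medium containing 20 nM camptothecin, exposed to pin-transferred compounds, and grown at 37 °C for at least 48 hr. Viability was read as ATP luminescence.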
Hits are given with their value; . = inactive; ? = inconclusive; / = no result shown; ! = repeats disagree; [ ] = remark or other dose. The list is not random: actives were taken first. Their share in the collection is about 19%. Calls follow the shape of the dose curve; as a rule, active = well fitted curve in the direction sought with a large enough effect; inconclusive = small, poorly fitted or top-dose-only effect, or another doubt; inactive = no such curve, though single readings can be large; an effect the other way counts as inactive or inconclusive.

SMILES	HT1080-NT tox	KB-V1 MDR tox	KB-3-1 cytotox	HT1080 IDH1KD tx	DT40 TDP1 no CPT	TDP1 cell CPT
CCn1c(C)nc2cc(C(=O)NNC(=S)NC(=O)c3ccccc3)ccc21	.	?	.	.	23µM	?
CC(C)(C)NC(=O)C(OC(=O)c1cccs1)c1ccc(F)cc1 (stereo not drawn)	?	.	.	.	.	.
COc1cc2c(cc1OC)C(=S)NC(C)(C)C2	10µM	.	.	?	.	.
COc1ccc(C(CCN2CCN(c3ccccc3)CC2)c2c(O)cc(OC)cc2OC)cc1 (stereo not drawn)	.	?	.	.	21µM	16µM
CC(Nc1ccc(S(=O)(=O)N2CCN(C)CC2)cc1[N+](=O)[O-])c1ccccc1 (stereo not drawn)	.	?	.	.	23.1µM	16.4µM
Cn1cc(/C=N/n2cnc3scc(-c4ccc(Cl)cc4)c3c2=O)c2ccccc21	?	?	?	0.461µM	0.82µM	0.581µM
COc1ncc(C2=CC(=O)CC(C)(C)C2)cn1	.	.	.	.	.	.
O=C(CC1c2cc(F)ccc2C=C(c2ccsc2)N1c1ccc(C#CCCO)cc1)c1ccco1 (stereo not drawn)	?	.	?	?	20.6µM	?
O=C(CCN1CCN(C(=O)c2ccccc2)CC1)c1ccc(Br)cc1	?	?	.	.	8.2µM	7.3µM
COc1ccc(C(=O)O)c(O)c1OC	/	/	/	/	.	.
Cc1n[nH]c(C)c1NC(=O)CSc1nnnn1-c1cccc(F)c1	.	.	.	.	.	.
Cc1cc(C(=O)N/N=C/c2ccc(OCc3ccccc3)cc2)c(C)o1	.	.	.	.	16.4µM	?
CCOC(=O)C1=C(CN2CCCCCC2)NC(=O)NC1c1ccc2c(c1)OCO2 (stereo not drawn)	.	?	.	.	?	.
CCc1nc2c(OCc3c(C)noc3C)cccn2c1N(C)C(=O)c1ccccc1F	.	.	.	.	.	.
Cc1ccc(S/C=C\C(=O)c2ccccc2)cc1	22µM	?	.	13µM	21µM	21µM
CCOc1ccc(NC(=O)NCc2c(-n3cccc3)sc3c2CCCC3)cc1	/	.	.	/	.	.
S=C(NC1CCCCC1)N1CCOCCOCCN(C(=S)NC2CCCCC2)CCOCCOCC1	?	.	?	?	?	?
COc1ccc(-c2[nH]c(-c3cc(OC)c4c(c3)OCO4)nc2-c2ccccc2)cc1	?	.	.	?	?	?
Cc1ccccc1C(C(=O)NCc1ccccc1)N(Cc1ccco1)C(=O)c1ccccn1 (stereo not drawn)	.	?	.	.	15µM	?
CC(=O)Nc1nc2ccccc2n1CCOc1ccccc1Cl	.	.	?	.	15µM	?
CCOc1ccc(NC(=O)C(=O)N/N=C\c2ccc(CNS(=O)(=O)c3ccccc3)o2)cc1	?	?	.	?	20.6µM	?
O=C(Nc1ccccc1)c1sc(N2CCOCC2)nc1-c1ccccc1	.	?	.	.	?	.
COc1ccc(NC(=O)CCCn2c(=O)c3sccc3n(Cc3ccc(C)cc3C)c2=O)cc1	.	8.2µM	.	.	16µM	21µM
COC(=O)c1ccc(C(=O)OC)c(NC(=O)CN2CCCCC2)c1	.	.	.	.	?	?
COc1ccc(OC2(C)CCN(Cc3ccccc3OC(F)F)C2)cc1 (stereo not drawn)	.	.	.	.	?	?
SMILES	HT1080-NT tox	KB-V1 MDR tox	KB-3-1 cytotox	HT1080 IDH1KD tx	DT40 TDP1 no CPT	TDP1 cell CPT
Cc1ccccc1-c1nnc(SCC(=O)N(C)C2CCCCC2)o1	/	/	/	/	.	?
COc1ccccc1NC(=O)Cn1c(=O)oc2ccccc21	.	.	.	.	2.9µM	2.9µM
COc1cccc(CN2CCc3nnc(CCc4ccccc4)n3CC2)c1OC	/	/	/	/	.	.[9.04 µM]
COc1ccc(Cl)cc1NC(=O)COC(=O)CCNS(=O)(=O)c1cccs1	.	?	.	.	.	.
Cc1ccc(NC(=O)NC(=O)COc2c(F)c(F)cc(F)c2F)c(C)c1	.	.	.	.	.	.
COc1ccc(NC(=O)COC(=O)C2CC(=O)N(c3ccc(C)cc3)C2)cc1 (stereo not drawn)	.	?	.	.	.	.
CCCCN(CC)Cc1ccc(CNC(=O)Nc2ccccc2)o1	.	.	.	14µM	10µM	18µM
COc1ccc(C(C)(C)C)cc1NC(=O)C1CC=CCC1C(=O)O (stereo not drawn)	.	.	.	.	14.6µM	?
COc1ccc(-c2ccc3c(c2)S(=O)(=O)c2cccc(C(=O)NCc4cc(C)oc4C(F)(F)F)c2C3=O)cc1OC	.	?	.	.	?	?
O=C(c1ccc(Cl)cc1)c1c[nH]c(C(=O)NNc2cccc(Cl)n2)c1	23µM	.	.	?	?	.
COc1ccccc1NS(=O)(=O)c1ccc(Cl)c(NC(=S)NC(=O)C2CCCC2)c1	.	?	.	?	29.1µM	23.1µM
COc1ccccc1NC(=O)CN1CCN(CC(=O)Nc2ccc(S(N)(=O)=O)cc2)CC1	.	.	.	.	13µM	?
COc1ccc(C(=O)OCc2cc(=O)oc3cc(C)ccc23)cc1S(=O)(=O)N1CCOCC1	.	.	.	.	?	.
Nc1nn(-c2ccccc2)c(N)c1N=Nc1ccccc1F	8.2µM	4.61µM	?	5.8µM	13µM	9.2µM
O=C(Nc1cc(-c2ccccc2)nn1-c1c(Cl)cccc1Cl)c1ccc(F)cc1	.	.	.	.	18.4µM	20.6µM
Cc1cccc(N(C(=O)c2snc(C(N)=O)c2N)C(C)C(=O)NCC2CCCO2)c1 (stereo not drawn)	.	?	.	.	.	.
COc1cc2[nH]c(=O)n(CCCCCC(=O)NCCc3c[nH]c4ccccc34)c(=O)c2cc1OC	.	.	.	.	?	?
COc1cc(C(=O)NCc2ccccc2)ccc1OC(F)F	.	.	.	.	.	.
CC(C)C(c1nnnn1Cc1ccccc1)N1CCN(Cc2ccc3c(c2)OCO3)CC1 (stereo not drawn)	.	?	?	.	?	?
C[C@H](CO)N1C[C@H](C)[C@@H](CN(C)C(=O)Nc2ccccc2)Oc2ccc(NC(=O)Cc3ccccc3)cc2C1=O	.	.	.	.	.	.
CCc1ccc(NC(=O)Cn2c(=O)n(CCCC(=O)NCc3ccc4c(c3)OCO4)c(=O)c3ccccc32)cc1	/	.	.	/	?	21µM
Cc1cc(COc2ccccc2)oc1C(=O)O	.	.	.	.	.	.
O=S(=O)(c1ccccc1)n1cc(-c2cccc3nccn23)c2ccccc21	?	?	.	?	?	?
NC(=O)C1CCN(c2oc(/C=C/c3ccc(F)cc3)nc2S(=O)(=O)c2ccccc2)CC1	.	.	.	.	.	.
Cn1c(=O)c2c(-c3ccc(Cl)cc3)ccnc2n(C)c1=O	/	.	.	/	?	.

Screening results: PubChem BioAssay, National Center for Advancing Translational Sciences (NCATS)
